# Most compounds without a hit are left out; they make up all but 1.6% or so of the library.
# ALOX12 inh – Primary qHTS assay for inhibitors of human arachidonate 12S-lipoxygenase (ALOX12): Round 2; Polyunsaturated fatty acid lipoxygenase ALOX12 (Homo sapiens), P18054; purified 12hLO, xylenol orange hydroperoxide absorbance; Potency, µM (doses to about 108 µM), for the others: at the highest dose activity change, negative = inhibition, usual class: inhibitors; hit rate 1.1% among 580,000; AID 1671190, 2021; also: % is scaled to controls: 0 for no effect and ±100 for the full control effect
# Target sequence (P18054 whole entry, looked up): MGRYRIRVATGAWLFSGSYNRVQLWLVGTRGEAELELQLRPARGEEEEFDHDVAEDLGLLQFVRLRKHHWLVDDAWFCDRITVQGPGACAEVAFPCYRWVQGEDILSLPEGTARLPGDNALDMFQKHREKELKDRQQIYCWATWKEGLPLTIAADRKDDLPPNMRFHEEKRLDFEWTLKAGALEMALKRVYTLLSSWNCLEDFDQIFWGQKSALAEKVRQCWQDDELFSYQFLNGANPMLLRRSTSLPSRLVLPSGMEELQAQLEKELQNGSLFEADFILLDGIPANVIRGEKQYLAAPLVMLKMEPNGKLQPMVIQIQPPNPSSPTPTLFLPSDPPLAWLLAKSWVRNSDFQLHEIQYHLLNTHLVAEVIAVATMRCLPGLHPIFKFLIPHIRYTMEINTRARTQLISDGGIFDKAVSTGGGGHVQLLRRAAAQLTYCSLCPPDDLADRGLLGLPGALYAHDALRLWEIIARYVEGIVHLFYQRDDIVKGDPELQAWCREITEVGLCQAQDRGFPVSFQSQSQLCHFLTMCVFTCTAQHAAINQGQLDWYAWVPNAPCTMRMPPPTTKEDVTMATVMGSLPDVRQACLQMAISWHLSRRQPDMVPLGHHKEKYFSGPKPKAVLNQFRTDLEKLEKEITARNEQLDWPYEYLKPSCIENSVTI
#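 Purified human 12hLO at 150 nM in 25 mM Hepes, 0.01% Triton X-100, pH 7.0, preincubated 15 min at room temperature with compound. Reaction started with 40 uM arachidonic acid, 30 min at room temperature. Hydroperoxide measured by Fe-xylenol orange, 573/405 nm absorbance ratio.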
# gsp antag – qHTS for Antagonists of gsp, the Etiologic Mutation Responsible for Fibrous Dysplasia/McCune-Albright Syndrome: qHTS; gsp-mutant cells, cAMP HTRF, 30 min; hit rate 0.4% among 340,000; Potency, µM (series often up to 76.9 µM), for inactives: top-dose activity change, negative = inhibition, usual class: inhibitors; calls by dose curve; cell line not stated here;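 also: intracellular cAMP measured with PDE inhibitor Ro 20-1724 present during compound exposure; % is scaled to controls: 0 for no effect and ±100 for the full control effect; nearly all actives have a fitted effect of over 65% in size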
#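 HTRF cAMP measurement after 30 min RT detection following 30 min, 37C compound treatment alongside […] (added as 300 uM solution) in G418-selected cells seeded at 2000/well and grown 16–24 h.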
# gsp ag – qHTS for Agonist of gsp, the Etiologic Mutation Responsible for Fibrous Dysplasia/McCune-Albright Syndrome: qHTS. gsp mutant cells, cAMP HTRF, 30 min. hit rate 0.13% among 340,000. Potency, µM (titrated, usually from 76.9 µM), inactives show at the highest dose activation (cAMP increase), usual class: activators; active = well fitted activation curve with a large enough effect; inconclusive = small, poorly fitted or top-dose-only effect, or another doubt; inactive = no such curve, though single readings can be large or run the other way; cell line not stated here;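 also: phosphodiesterase inhibitor Ro 20-1724 added with compounds to block cAMP breakdown; nearly all actives have a fitted effect of over 60% in size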
#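 Cells stably selected in G418 were plated at 2000/well, grown 16-24 hr, then given compounds in DMSO with the PDE inhibitor […] (300 uM solution added) for 30 min at 37C; cAMP was read by HTRF.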
# Mito fusion act – qHTS Assay for Small Molecule Inhibitors of Mitochondrial Division or Activators of Mitochondrial Fusion | hit rate 0.23% among 320,000 | AID 485298, 2010 | Potency, µM (highest dose often 46.1 µM), for inactives: top-dose growth rescue (activation), usual class: activators | S. cerevisiae fusion-defective mutant growth rescue, CellTiterGlo 48 h; also: % of control where 0% means no effect; nearly all actives have a fitted effect of over 45% in size
#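 Luminescent cell viability in 1536-well qHTS format served as the measure of rescued growth in ts fusion-mutant S. cerevisiae cultured on non-fermentable YPEG for 48 hours at 37C.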
# FUS suppressor – qHTS for Suppressors of FUS Proteinopathy: Primary screen using FUS-linked yeast assay. S. cerevisiae FUS-expressing, growth rescue, OD600, 24 h. Potency, µM (series often up to 76.6 µM), hits mostly activators. hit rate 0.24% among 390,000. AID 1347120, 2019;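 also: plate controls were DMSO vehicle for no effect and reference control for full effect; nearly all actives have a fitted effect of over 55% in size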
#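 Yeast expressing FUS under galactose induction, OD 0.005 in 2% galactose medium; compounds in a dilution series, 24 h at 30C. Growth rescue by absorbance at 600 nm; CP55940 positive control, DMSO negative.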
# * = called active by the depositor; i = inactive; u = inconclusive; x = no result shown; ! = not confirmed by another sample; [ ] = another dose, or the depositor's remark. Unless noted, calls follow the shape of the dose curve; as a rule, active = well fitted curve in the direction sought with a large enough effect; inconclusive = small, poorly fitted or top-dose-only effect, or another doubt; inactive = no such curve, though single readings can be large; an effect the other way counts as inactive or inconclusive. Potency is read from the fitted curve at half-maximal effect.
SMILES,ALOX12 inh,gsp antag,gsp ag,Mito fusion act,FUS suppressor
CCOC(=O)C1CCN(CC(C)(C)NS(=O)(=O)c2ccc(C)cc2)CC1,-24%,6%,-5%[15.4 µM],3.5µM*,i
CCNC(=S)Nc1ccc2c(c1)c(=O)n(C)n2-c1ccc(C(C)(C)C)cc1,-22%,x,x,x,32µM*
COc1ccccc1Cc1c(C(C)(C)C)nc2c3ccccc3ccn12,28µM*,x,x,x,i
Cc1ccc2nc(C)cc(C(=O)NCCN3CCCCC3)c2c1,-8%,x,x,x,x
CCC(c1cccs1)N1C(=O)[C@H]2CN(CCC(C)C)C[C@H]2C1=O (some centres not stated),28%,x,x,x,x
O=C(COc1ccccc1)Nc1cccc(-c2nc3cc(Cl)ccc3o2)c1,0%,x,x,x,x
CCCCNc1nc2c(c(=O)n(Cc3cccc(Br)c3)c(=O)n2C)n1C,-13%,x,x,x,x
CCc1ccc(Nc2ccc(C(N)=O)cc2[N+](=O)[O-])cc1,-23%,u,22%,u,i
CCCc1nnc(NC(=O)c2cc(=O)c3ccc(C)c(C)c3o2)s1,-5%,x,x,x,x
CNc1ccc(Br)cc(C(=O)/C=C/c2cccc(Cl)c2Cl)c1=O,6.3µM*,-13%,u,12%,i
CCc1ccc(-n2nnc(C(=O)Nc3nccs3)c2C)cc1,35%,x,x,x,x
CCc1c(C)sc(NC(=O)CC#N)c1C#N,u,-6%,15%,2%,10µM*
CC1CC(C)CN(C(=O)c2cccc(S(=O)(=O)Nc3cc(C(F)(F)F)ccc3Cl)c2)C1 (configuration not stated),-9%,-11%,15%,16µM*,i
Cc1c(NC(=O)c2cccs2)cccc1-c1nc2ccccc2s1,-19%,u,-37%,16µM*,i
CC1(COc2ccccc2)COc2ccc(C(=O)NCCOc3ccccc3)cc2N1 (configuration not stated),-15%[176 µM],x,x,x,x
CC(C)(C)c1ccc(C(=O)NC(=S)NCc2ccco2)cc1,14µM*,-9%,3%,-7%,i
Cc1cnc2c(S(=O)(=O)N3CCNC(=O)C3)cccc2c1,14%,x,x,x,x
COc1cc(/C=C(/C#N)C(=O)c2c(Cl)cccc2Cl)cc(OC)c1,28µM*,x,x,x,x
Cc1ccccc1-c1cncnc1NCCN1CCOCC1,-24%,x,x,x,x
COCCCn1c(C(=O)NCCC2=CCCCC2)cc2c(=O)n3ccccc3nc21,11%,8%,7.1µM*,3%,i
Cc1cc(Cl)cc2sc(=S)[nH]c12,11µM*,u,-16%,x,i
COc1ccccc1CNCc1cc(OC)c(OC)c(OC)c1,-44%,3%,0%,-4%,i
O=C1c2ccccc2NC(c2cn[nH]c2-c2ccccc2)N1O (configuration not stated),-1%,7%,u,5%,x
COc1ccc(-n2c(Cc3cccn3C)nnc2SCC(=O)Nc2ccc3c(c2)OCCO3)cc1,487%,-19%,-4%,0%,u
Cc1nc(N(C)C)ncc1C(=O)NCc1ccccc1Cl,0%,x,x,x,x
SMILES,ALOX12 inh,gsp antag,gsp ag,Mito fusion act,FUS suppressor
O=C(COC(=O)c1ccc(O)cc1O)c1ccc(Cl)cc1,45µM*,1%,38%[15.4 µM],u,i
O=C1Nc2ccccc2CC12CCN([S+](=O)([O-])c1cccs1)C2 (configuration not stated),53%,x,x,x,x
O=C(/C=C/c1ccccc1)C1=C(O)C(=O)N(CCO)C1c1cccc([N+](=O)[O-])c1 (configuration not stated),22µM*,-6%,3%[15.4 µM],1%,i
CCN(CC)c1nc(SC)nc(-c2ccc(Cl)cc2)c1C#N,-2%,x,x,x,x
O=C(c1ccco1)N1CCN(CCOCCOc2cccc3ccccc23)CC1,u,-15%,-5%,2%,i
CC(=O)c1cc(O)c2ccccc2c1O,1.6µM*,-12%,-10%,-25%,i
C/C(=N\NC(=S)Nc1ccc(F)cc1)c1ccc2c(c1)OCCO2,35µM*,-7%,26%,8%,x
CC1CCN(S(=O)(=O)c2nnc(NC(=O)c3cccc([N+](=O)[O-])c3)s2)CC1,x,u,43%,10%,i
COc1cc(/C=C2/C(=O)Nc3ccccc32)cc(OC)c1O,-20%,x,x,x,x
COc1ccc(C2/C(=C(\O)c3ccc4c(c3)CC(C)O4)C(=O)C(=O)N2Cc2cccnc2)c(OC)c1 (configuration not stated),11µM*,5%,17%[15.4 µM],1%,i
COc1ccc(NC(=O)C(c2ccncc2)n2c(=O)c(-c3ccco3)nc3ccccc32)cc1 (configuration not stated),1%,x,x,x,i
CCS[C@H]1CCN2C(=O)c3cc(-c4ccc(F)cc4F)ccc3NC(=O)[C@H]12,45µM*,x,x,x,x
CCOc1ccc(Nc2nc(C)c(NC(=O)c3ccc(C)cc3)c(Nc3ccc(OCC)cc3)n2)cc1,22µM*,x,x,x,u
Cc1cccc(N/N=C/c2ccccc2O)c1,40µM*,11%,-3%[15.4 µM],8%,i
CN(C)c1ccc(-c2nc3cc(N)ccc3o2)cc1,u,12%,20µM*,-7%,u
COc1ccccc1-c1cc(C(=O)O)c2cccc(C)c2n1,10µM*,x,x,x,x

# Bioassay records: PubChem BioAssay, National Center for Advancing Translational Sciences (NCATS)
